Data on six molecules can be found in PubChem BioAssay (EPA / NIEHS).

Read-out in assay [1]: Interleukin-1 alpha (IL1a), IL1A (gene 3552)
Briefly: BSK_KF3CT_IL1a: BioMAP Diversity Plus: KF3CT Assay for Interleukin-1 alpha (IL1a) Biomarker Activity (AID 2283070). Conditions: primary human keratinocytes with fibroblasts; actives raise or lower the signal. Summed up:
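Readout is IL-1a level by ELISA, compared bidirectionally with DMSO as baseline. Cells: human keratinocytes co-cultured with foreskin fibroblasts, harvested 24 h post-dose.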

Read-out in assay [2]: TIMP metallopeptidase inhibitor 2 (TIMP2), TIMP2 (gene 7077)
Briefly: BSK_KF3CT_TIMP2: BioMAP Diversity Plus: KF3CT Assay for TIMP metallopeptidase inhibitor 2 (TIMP2) Biomarker Activity (AID 2283071). The settings on record: primary human keratinocytes with fibroblasts; actives raise or lower the signal. Summed up:
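ELISA readout of TIMP-2 in keratinocyte plus foreskin fibroblast co-cultures (human skin primary cells), 24 h post-dose. Gain or loss of signal fitted relative to DMSO.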

Read-out in assay [3]: Transforming growth factor beta 1 (TGFb1), TGFB1 (gene 7040)
As to the kind of experiment: BSK_KF3CT_TGFb1: BioMAP Diversity Plus: KF3CT Assay for Transforming growth factor beta 1 (TGFb1) Biomarker Activity (AID 2283072). Conditions: primary human keratinocytes with fibroblasts; actives raise or lower the signal. In outline:
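Read-out: ELISA for TGF-b1 in keratinocyte/foreskin fibroblast human skin co-culture, 24 h after dosing; bidirectional curve fit vs DMSO baseline; gain or loss of signal scored.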

Read-out in assay [4]: C-C motif chemokine 2 (Homo sapiens) (UniProt P13500)
Briefly: BSK_KF3CT_MCP1: BioMAP Diversity Plus: KF3CT Assay for Monocyte Chemoattractant Protein 1 (MCP1/CCL2) Biomarker Activity (AID 2283073). The settings on record: primary human keratinocytes with fibroblasts; actives raise or lower the signal. Summed up: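 KF3CT skin co-culture (keratinocytes/foreskin fibroblasts), 24 h post-dose; MCP-1 by ELISA; gain/loss of signal fit bidirectionally vs DMSO baseline.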

Read-out in assay [5]: Matrix Metallopeptidase 9 (MMP9), MMP9 (gene 4318)
As to the kind of experiment: BSK_KF3CT_MMP9: BioMAP Diversity Plus: KF3CT Assay for Matrix Metallopeptidase 9 (MMP9) Biomarker Activity (AID 2283074). The settings on record: primary human keratinocytes with fibroblasts; actives raise or lower the signal. Summed up:
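Values come from bidirectional fitting relative to DMSO of MMP-9 levels, which were measured by ELISA. Measurements were taken 24 h after chemical dosing of a keratinocyte and foreskin fibroblast co-culture.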

Read-out in assay [6]: urokinase plasminogen activator (uPA), PLAU (gene 5328)
As to the kind of experiment: BSK_KF3CT_uPA: BioMAP Diversity Plus: KF3CT Assay for urokinase plasminogen activator (uPA) Biomarker Activity (AID 2283075). Conditions: primary human keratinocytes with fibroblasts; actives raise or lower the signal. In outline:
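Values derive from bidirectional fitting against DMSO controls. Keratinocyte/foreskin fibroblast co-cultures received chemical; 24 h later uPA was detected by ELISA, with SRB total-protein staining in parallel wells for overt cytotoxicity.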

Read-out in assay [7]: CD40, CD40 (gene 958)
As to the kind of experiment: BSK_LPS_CD40: BioMAP Diversity Plus: LPS Assay for CD40 Biomarker Activity (AID 2283076). Conditions: primary human HUVEC with PBMC; actives raise or lower the signal. In outline:
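ELISA readout of CD40 in HUVEC/PBMC co-culture (BSK_LPS system), 24 h post-dosing; bidirectional curve fit, DMSO baseline; parallel SRB total-protein staining for cytotoxicity.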

Read-out in assay [8]: E-selectin (Homo sapiens) (UniProt P16581)
Briefly: BSK_LPS_Eselectin: BioMAP Diversity Plus: LPS Assay for Eselectin Biomarker Activity (AID 2283077). Conditions: primary human HUVEC with PBMC; actives raise or lower the signal. Summed up: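 ELISA readout of E-selectin, 24 h post-dose, HUVEC + PBMC co-culture (LPS system). Gain or loss of signal vs DMSO baseline, bidirectional fit.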

Read-out in assay [9]: Interleukin-8 (IL8), CXCL8 (gene 3576)
Briefly: BSK_LPS_IL8: BioMAP Diversity Plus: LPS Assay for Interleukin-8 (IL8) Biomarker Activity (AID 2283078). The settings on record: primary human HUVEC with PBMC; actives raise or lower the signal. In outline: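 HUVEC + PBMC co-culture, LPS-activated; test chemicals dosed, IL-8 read by ELISA at 24 h. Bidirectional curve fit vs DMSO baseline (gain or loss of signal).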

Assay [10] can be described thus: BSK_LPS_SRB: Viability Assessment in the BioMAP Diversity Plus: LPS Assay (AID 2283079).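 Further: total protein by sulforhodamine B absorbance as a cytotoxicity measure; measured one day after compound addition; fitted in both directions against DMSO so loss or gain of signal counts.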 The settings on record: primary human HUVEC with PBMC. In outline:
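HUVEC + PBMC co-culture, LPS-stimulated; compound 24 h. 10% TCA fix, 0.1% SRB stain, A560. Bidirectional fit vs DMSO.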

Read-out in assay [11]: Interleukin-1 alpha (IL1a), IL1A (gene 3552)
Briefly: BSK_LPS_IL1a: BioMAP Diversity Plus: LPS Assay for Interleukin-1 alpha (IL1a) Biomarker Activity (AID 2283080). Conditions: primary human HUVEC with PBMC; actives raise or lower the signal. Summed up:
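HUVEC/PBMC co-culture, LPS system; 24 h after dosing; IL-1a by ELISA; gain or loss of signal fitted bidirectionally vs DMSO baseline.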

Read-out in assay [12]: Monocyte Chemoattractant Protein-1 (MCP1), CCL2 (gene 6347)
As to the kind of experiment: BSK_LPS_MCP1: BioMAP Diversity Plus: LPS Assay for Monocyte Chemoattractant Protein-1 (MCP1) Biomarker Activity (AID 2283081). Conditions: primary human HUVEC with PBMC; actives raise or lower the signal. In outline:
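ELISA read-out of MCP-1 after 24 h chemical dosing of a human umbilical vein endothelial cell/peripheral blood mononuclear cell co-culture stimulated with LPS. Gain or loss of signal fitted relative to DMSO controls.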

Assay [13] can be described thus: BSK_LPS_PGE2: BioMAP Diversity Plus: LPS Assay for Prostaglandin E2 (PGE2) Biomarker Activity (AID 2283082).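 On AC50: secreted prostaglandin E2 measured by ELISA in LPS-stimulated co-culture.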 Conditions: primary human HUVEC with PBMC; actives raise or lower the signal. In outline:
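ELISA read-out of PGE2 from human umbilical vein endothelial cells co-cultured with peripheral blood mononuclear cells under LPS, 24 h post-dose. Gain or loss of signal scored relative to DMSO baseline.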

Read-out in assay [14]: Macrophage colony-stimulating factor (MCSF), CSF1 (gene 1435)
Briefly: BSK_LPS_MCSF: BioMAP Diversity Plus: LPS Assay for Macrophage colony-stimulating factor (MCSF) Biomarker Activity (AID 2283083). Conditions: primary human HUVEC with PBMC; actives raise or lower the signal. In outline: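 HUVEC + PBMC co-culture (human primary), 24 h post-dose; M-CSF by ELISA; gain/loss of signal fitted bidirectionally vs DMSO baseline.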

Read-out in assay [15]: Tissue Factor, F3 (gene 2152)
As to the kind of experiment: BSK_LPS_TissueFactor: BioMAP Diversity Plus: LPS Assay for Tissue Factor Biomarker Activity (AID 2283084). The settings on record: primary human HUVEC with PBMC; actives raise or lower the signal. Summed up:
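HUVEC/PBMC co-culture, LPS-activated; CD142 ELISA read 24 h post-dose; bidirectional curve fit vs DMSO negative control.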

Read-out in assay [16]: Tumor necrosis factor (Homo sapiens) (UniProt P01375)
As to the kind of experiment: BSK_LPS_TNFa: BioMAP Diversity Plus: LPS Assay for Tumour Necrosis Factor alpha (TNFa) Biomarker Activity (AID 2283085).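 On AC50: TNFa protein level quantified by ELISA in the co-culture.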 The settings on record: primary human HUVEC with PBMC; actives raise or lower the signal. Summed up:
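HUVEC/PBMC co-culture, LPS-stimulated; 24 h post-dose; TNFa by ELISA; gain or loss of signal fitted bidirectionally vs DMSO baseline.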

Read-out in assay [17]: Vascular cell adhesion molecule 1 (VCAM1), VCAM1 (gene 7412)
Briefly: BSK_LPS_VCAM1: BioMAP Diversity Plus: LPS Assay for Vascular cell adhesion molecule 1 (VCAM1) Biomarker Activity (AID 2283086). Conditions: primary human HUVEC with PBMC; actives raise or lower the signal. In outline:
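ELISA read-out of VCAM-1 at 24 h post-dosing in an LPS-driven HUVEC/PBMC primary human co-culture; gain or loss of signal fitted bidirectionally against DMSO baseline. Cytotoxicity tracked in parallel cultures by SRB total-protein staining.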

Read-out in assay [18]: CD38, CD38 (gene 952)
As to the kind of experiment: BSK_SAg_CD38: BioMAP Diversity Plus: SAg Assay for CD38 Biomarker Activity (AID 2283087). Conditions: primary human HUVEC with PBMC; actives raise or lower the signal. In outline:
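Measures CD38 on a human endothelial/PBMC co-culture driven by SEB and TSST-1, 24 h after compound exposure, using ELISA with fluorescence detection; DMSO defines baseline for bidirectional curve fitting.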

Read-out in assay [19]: CD69, CD69 (gene 969)
Briefly: BSK_SAg_CD69: BioMAP Diversity Plus: SAg Assay for CD69 Biomarker Activity (AID 2283089).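 On AC50: cell surface CD69 protein quantified by ELISA with fluorescence detection.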 The settings on record: primary human HUVEC with PBMC; actives raise or lower the signal. In outline: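 HUVEC co-cultured with PBMC were dosed with chemical, and CD69 was measured by ELISA with fluorescence read-out 24 h later. Bidirectional curve fitting used DMSO as negative control and activity baseline.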

Read-out in assay [20]: CD40, CD40 (gene 958)
Briefly: BSK_SAg_CD40: BioMAP Diversity Plus: SAg Assay for CD40 Biomarker Activity (AID 2283088). Conditions: primary human HUVEC with PBMC; actives raise or lower the signal. In outline:
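HUVEC/PBMC co-culture, 24 h post-dose; CD40 by ELISA, fluorescence intensity; bidirectional fit vs DMSO negative control.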

A structure can be active in one record and inactive in another. Active and inactive are the calls of the source. How the source made its calls: active means hit-call score of the fitted dose curve at least 0.9, where 1 is the maximum; inactive means score below 0.9.

Sequence of E-selectin (Homo sapiens) (P16581 whole entry, looked up): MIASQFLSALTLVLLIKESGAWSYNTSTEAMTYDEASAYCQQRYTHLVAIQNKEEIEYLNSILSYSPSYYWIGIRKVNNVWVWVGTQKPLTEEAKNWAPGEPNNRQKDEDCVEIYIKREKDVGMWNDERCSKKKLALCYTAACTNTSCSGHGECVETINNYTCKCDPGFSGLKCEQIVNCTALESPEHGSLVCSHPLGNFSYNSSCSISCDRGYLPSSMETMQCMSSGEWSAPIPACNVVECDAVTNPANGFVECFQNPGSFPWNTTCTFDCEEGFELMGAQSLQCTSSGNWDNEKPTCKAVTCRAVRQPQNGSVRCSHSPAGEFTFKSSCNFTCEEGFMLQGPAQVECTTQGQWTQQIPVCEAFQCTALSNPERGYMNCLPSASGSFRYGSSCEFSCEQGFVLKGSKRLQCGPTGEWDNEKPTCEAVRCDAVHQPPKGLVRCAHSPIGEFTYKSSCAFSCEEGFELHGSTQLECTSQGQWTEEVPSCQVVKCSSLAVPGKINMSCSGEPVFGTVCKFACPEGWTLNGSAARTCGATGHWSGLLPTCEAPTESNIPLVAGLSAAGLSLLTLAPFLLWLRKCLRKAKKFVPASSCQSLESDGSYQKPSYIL
Sequence of Tumor necrosis factor (Homo sapiens) (P01375 whole entry, looked up): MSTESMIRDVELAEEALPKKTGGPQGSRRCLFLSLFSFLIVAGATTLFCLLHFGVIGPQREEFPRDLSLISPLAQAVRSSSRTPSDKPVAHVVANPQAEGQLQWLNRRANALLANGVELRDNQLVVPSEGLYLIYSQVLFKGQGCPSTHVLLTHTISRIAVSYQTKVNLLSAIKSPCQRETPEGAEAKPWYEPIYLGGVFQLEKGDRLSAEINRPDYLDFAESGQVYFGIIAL

For `CN(C)[C@@H]1C(=O)C(C(N)=O)=C(O)[C@@]2(O)C(=O)C3=C(O)c4c(O)cccc4[C@@](C)(O)[C@H]3[C@H](O)[C@@H]12`, the outcome in assay [1], in assay [2], in [3], in assay [4], in assay [5] and in assay [6] was inactive. Moreover, the result in [7], in assay [8], in assay [9], in assay [10], in assay [11] and in assay [12] was inactive. Moreover, the result in assay [13], in [14], in assay [15], in assay [16], in [17] and in [18] was inactive. For the same molecule, in assay [19], the result was inactive. Further, the AC50 in assay [16] is 14.7 µM (active); in [19], 5.09 µM (active).

For `FC(F)C(F)(F)OCC(Cn1cncn1)c1ccc(Cl)cc1Cl` (stereo not drawn), the result in assay [1], in assay [2], in [3], in assay [4], in assay [5] and in assay [6] was inactive. Further, the result in assay [8], in assay [9], in assay [11], in assay [12], in assay [15] and in [16] was inactive. In addition, the AC50 was 17.1 µM (active) in assay [7]; 20 µM (active) in assay [10]; 2.52 µM (active) in assay [13]; 30.7 µM (active) in assay [14]; 32.8 µM (active) in [17]; 20 µM (active) in assay [18]. In addition, in assay [19], the AC50 was 30 µM (active).

Turning to `CC(=NC#N)N(C)Cc1ccc(Cl)nc1`, the result in assay [1], in assay [2], in assay [3], in [4], in assay [5] and in assay [6] was inactive. Besides, the outcome in assay [7], in assay [8], in assay [9], in assay [10], in assay [11] and in [12] was inactive. Besides, the outcome in assay [13], in assay [14], in [15], in [16], in assay [17] and in assay [18] was inactive. For the same molecule, the outcome in assay [20] and in [19] was inactive.

With `CC1(C(=O)Nc2ccc(O)c(Cl)c2Cl)CCCCC1`, the result in [1], in assay [2], in [3], in assay [4], in assay [5] and in assay [6] was inactive. Also, the result in assay [7], in assay [9], in assay [10], in assay [11], in assay [12] and in assay [14] was inactive. In addition, the outcome in assay [15], in assay [16], in assay [17], in [18], in assay [20] and in assay [19] was inactive. Also, the AC50 in assay [8] was 16.4 µM (active); in assay [13], 5.46 µM (active).

On to `CCc1cccc(C)c1N(C(=O)CCl)C(C)COC` (stereo not drawn), for which the result in [1], in assay [2], in [3], in assay [4], in [5] and in [6] was inactive. Further, the outcome in assay [8], in assay [9], in [10], in assay [11], in assay [12] and in assay [13] was inactive. Moreover, the outcome in [14], in [15], in [18] and in [20] was inactive. In addition, the AC50 in assay [7] is 17.5 µM (active); in assay [16], 13.1 µM (active); in assay [17], 14.2 µM (active).

As to `C[N+]1(C)CCCCC1`, the result in assay [1], in assay [2], in [3], in [4], in assay [5] and in assay [6] was inactive. In addition, the outcome in assay [7], in assay [8], in assay [9], in [10], in assay [11] and in [12] was inactive. For the same molecule, the result in assay [13], in assay [14], in assay [15], in assay [16], in assay [17] and in [18] was inactive. Further, in assay [19], the outcome was inactive.
